Six molecules from PubChem BioAssay (EPA / NIEHS) can be followed below.

Molecules are shown by their SMILES. Calls of active or inactive are those of the source. Rule for the calls: active = hit-call score of the fitted dose curve at least 0.9, where 1 is the maximum; inactive = score below 0.9.

Assay [1] in a line: APR_HepG2_NuclearSize_24hr: Apredica 24-hour HepG2 Assay for Nuclear Size (AID 2282907). The following applies: high-content imaging, actives raise or lower the signal. A digest of the protocol: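 After fixation and permeabilization, 24-hr-treated HepG2 cells were stained with Hoechst 33342 and imaged on an ArrayScan (20x). Doses spanned 0.39–200 uM in duplicate. Nuclear diameter changes in either direction were fitted relative to 0.5% DMSO controls.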

Assay [2] can be described thus: APR_HepG2_CellLoss_24hr: Apredica 24-hour HepG2 Assay for Cell Loss (AID 2282908).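 For AC50: fit in both directions so a hit may be cell loss or gain.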 The following applies: high-content imaging. The method, boiled down: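 Duplicate wells received compound at ten concentrations (0.39–200 uM; final DMSO 0.5% v/v). After fixation with formaldehyde, nuclei stained with Hoechst 33342 were imaged at 20x. Loss or gain of cell count was fitted relative to DMSO controls.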

Assay [3] in a line: APR_HepG2_MitoticArrest_24hr: Apredica 24-hour HepG2 Assay for Mitotic Arrest (AID 2282910). The following applies: high-content imaging, actives raise or lower the signal. A digest of the protocol:
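HepG2, 24 hr dosing, 0.39–200 uM, 0.5% DMSO final. Formaldehyde-fixed, Triton-permeabilised, anti-phospho-histone H3 plus Hoechst. ArrayScan imaging at 20x; bidirectional fit vs DMSO baseline.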

The nature of assay [4]: APR_HepG2_MitoMembPot_24hr: Apredica 24-hour HepG2 Assay for Mitochondrial Membrane Potential (AID 2282911). The conditions noted are these: imaging, actives raise or lower the signal. The method, boiled down:
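Mitochondrial membrane potential imaged via MitoTracker Red CMXRos (250 nM, 30 min pre-fixation) in fixed HepG2 cells with Hoechst nuclear identification. Ten concentrations 0.39–200 uM, 24 h treatment, 0.5% DMSO; CCCP as positive control.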

A short description of assay [5]: APR_HepG2_MitoMass_24hr: Apredica 24-hour HepG2 Assay for Mitochondrial Mass (AID 2282912). The conditions noted are these: high-content imaging, actives raise or lower the signal. The method, boiled down:
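Readout: fluorescence of MitoTracker Red CMXRos (250 nM, added 30 min pre-fixation) in fixed HepG2 cells imaged by HCS. Exposure lasted 24 hr at 0.39–200 uM; increases and decreases were both fitted relative to DMSO.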

The nature of assay [6]: APR_HepG2_p53Act_24hr: Apredica 24-hour HepG2 Assay for p53 Activation (AID 2282913).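 Note: p53 protein immunofluorescence averaged per cell in HepG2 with Hoechst nuclei.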 The conditions noted are these: high-content imaging, actives raise or lower the signal. A digest of the protocol: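 Fluorescence imaging of formaldehyde-fixed HepG2 cells labelled for p53 and with Hoechst, 24 h after dosing (0.39–200 uM, duplicate wells, 0.5% v/v DMSO). Signal fitted in both directions relative to DMSO.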

Assay [7] in a line: APR_HepG2_CellLoss_72hr: Apredica 72-hour HepG2 Assay for Cell Loss (AID 2282915). The following applies: high-content imaging. The method, boiled down: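 HepG2 cells exposed 72 h to compound at 0.39–200 uM (10 concentrations, duplicate) in 0.5% DMSO. Fixed with 3.7% formaldehyde and Hoechst 33342-stained. Imaged at 20x; nuclear count gives cell number, fitted bidirectionally versus DMSO.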

Assay [8] can be described thus: APR_HepG2_P-H2AX_72hr: Apredica 72-hour HepG2 Assay for H2AX Phosphorylation (AID 2282916).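 Note: phospho-histone H2A.x immunostain intensity per cell marking DNA damage.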 The following applies: imaging, actives raise or lower the signal. A digest of the protocol: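 Phospho-H2A.x imaging endpoint in HepG2 after 72 hr compound exposure (0.39–200 uM, duplicate wells). Activity derived by bidirectional curve fitting with DMSO as baseline.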
Assay [9] in a line: APR_HepG2_MitoMembPot_72hr: Apredica 72-hour HepG2 Assay for Mitochondrial Membrane Potential (AID 2282917). The following applies: imaging, actives raise or lower the signal. A digest of the protocol: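 HepG2 cells dosed 72 hr with compound at 0.39–200 uM in duplicate, 0.5% v/v DMSO final. Mitochondria stained with 250 nM MitoTracker Red CMXRos for 30 min before formaldehyde fixation, imaged by high-content fluorescence; bidirectional fit versus DMSO.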

The nature of assay [10]: APR_HepG2_MitoticArrest_72hr: Apredica 72-hour HepG2 Assay for Mitotic Arrest (AID 2282918). The conditions noted are these: high-content imaging, actives raise or lower the signal. A digest of the protocol:
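High-content imaging of fixed human HepG2 cells after 72 h compound exposure (0.39–200 uM, duplicates, 0.5% DMSO); mitotic arrest scored from phospho-histone H3 and nuclear Hoechst staining relative to DMSO.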

A short description of assay [11]: APR_HepG2_MicrotubuleCSK_72hr: Apredica 72-hour HepG2 Assay for Microtubule CSK Stabilty (AID 2282919). The conditions noted are these: HepG2 microtubule cytoskeleton, high-content imaging, actives raise or lower the signal. A digest of the protocol: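 HepG2, 72 hr cmpd exposure, 0.39–200 uM (10 pts, duplicate), 0.5% DMSO. 3.7% formaldehyde fix, 0.5% Triton perm, anti-alpha-tubulin/Cy5 plus Hoechst. HCS fluorescence intensity; bidirectional fit vs DMSO baseline; taxol as positive control.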

Assay [12] in a line: APR_HepG2_P-H2AX_24hr: Apredica 24-hour HepG2 Assay for H2AX Phosphorylation (AID 2282920). The following applies: high-content imaging, actives raise or lower the signal. A digest of the protocol: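 High-content imaging of phospho-histone H2A.x immunofluorescence, nuclei counterstained with Hoechst 33342, in fixed HepG2 cells. Compounds ran 0.39–200 uM in duplicate for 24 h, final DMSO 0.5%. Signal change fitted both directions against DMSO.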

Assay [13] in a line: APR_HepG2_StressKinase_72hr: Apredica 72-hour HepG2 Assay for Stress Kinase (AID 2282921). The following applies: HepG2 stress kinase (phospho-c-Jun) imaging, actives raise or lower the signal. A digest of the protocol: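 Stress kinase signal reflects nuclear phospho-c-Jun staining in fixed, permeabilized cells exposed 72 h to compound at 0.39–200 uM; DMSO-normalized, fitted for increases or decreases.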

The nature of assay [14]: APR_HepG2_NuclearSize_72hr: Apredica 72-hour HepG2 Assay for Nuclear Size (AID 2282925). The conditions noted are these: high-content imaging, actives raise or lower the signal. The method, boiled down:
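Read-out: nuclear diameter from Hoechst 33342 images (ArrayScan, 20x, six fields/well), via cell-cycle image analysis. HepG2 were dosed 0.39–200 uM for 72 hr in 0.5% DMSO. Bidirectional fit relative to DMSO.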

A short description of assay [15]: APR_HepG2_MitoMass_72hr: Apredica 72-hour HepG2 Assay for Mitochondrial Mass (AID 2282924).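 Note: MitoTracker Red CMXRos stain intensity per cell imaged as mitochondrial mass.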 The conditions noted are these: high-content imaging, actives raise or lower the signal. A digest of the protocol:
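Read-out: MitoTracker Red fluorescence intensity from automated imaging (20x, six fields per well) in human HepG2 liver cells. Dosing ran 72 hr, 0.39–200 uM, 0.5% DMSO; bidirectional curve fitting versus DMSO baseline.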

A short description of assay [16]: APR_HepG2_CellCycleArrest_72hr: Apredica 72-hour HepG2 Assay for Cell Cycle Arrest (AID 2282914). The following applies: high-content imaging, actives raise or lower the signal. A digest of the protocol:
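Read-out: nuclear DNA content from Hoechst 33342 high-content imaging (20x, six fields/well) after 3.7% formaldehyde fixation, fitted bidirectionally against DMSO. Treatment was 72 h in HepG2, ten concentrations 0.39–200 uM, duplicate, 0.5% DMSO.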

The nature of assay [17]: APR_HepG2_StressKinase_24hr: Apredica 24-hour HepG2 Assay for Stress Kinase (AID 2282922). The following applies: HepG2 stress kinase (phospho-c-Jun) imaging, actives raise or lower the signal. The method, boiled down: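 Read-out: phospho-c-Jun immunofluorescence (Cy3 secondary) quantified by high-content imaging at 20x, nuclei defined by Hoechst 33342. Human HepG2 liver cells dosed 24 hr, 0.39–200 uM, DMSO 0.5% v/v; gain or loss of signal fitted relative to DMSO.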

Consider `CCOC(=O)c1ccc(O)cc1`, for which the result in assay [1], in assay [2], in assay [3], in assay [4], in assay [5] and in [6] was inactive. The outcome in assay [7], in assay [8], in assay [9], in assay [10], in assay [11] and in assay [12] was inactive. For the same molecule, the call in [13] and in [14] was inactive.
As to `C#C[C@]1(O)CC[C@H]2[C@@H]3CCC4=CC(=O)CC[C@@H]4[C@H]3CC[C@@]21CC`, the outcome in assay [1], in assay [2], in assay [3], in assay [4], in assay [5] and in assay [6] was inactive. Moreover, the call in assay [7], in assay [8], in assay [9], in assay [10], in assay [11] and in assay [12] was inactive. The outcome in assay [13], in assay [15] and in assay [14] was inactive.
As to `O=C(c1ccccc1)C1CCCCC1`, the call in assay [1], in assay [2], in assay [3], in assay [4], in [5] and in [6] was inactive. In addition, the outcome in [16], in assay [7], in [8], in assay [9], in [10] and in assay [11] was inactive. The outcome in [12], in [13] and in assay [14] was inactive.
Consider `C[C@]12C[C@H](O)[C@H]3[C@@H](CCC4=CC(=O)CC[C@@]43C)[C@@H]1CC[C@@H]2C(=O)CO`, for which the AC50 in assay [1] was 109 µM (active); in [2] it was 65.3 µM (active); in assay [4], 82.9 µM (active); in assay [6] it was 86.2 µM (active); in [7], 32.9 µM (active); in assay [8] it was 34.5 µM (active). Also, the figures for the AC50 in assay [9], in [10] and in [12] were 120 µM (active), 86.1 µM (active) and 96.6 µM (active), respectively. Besides, the result in assay [3], in assay [5], in assay [11], in [13] and in assay [14] was inactive.
For `CCOC(=O)COc1cc(-n2ncc(C(F)(F)F)c(C)c2=O)c(F)cc1Cl`, the outcome in assay [1], in assay [2], in assay [3], in assay [4], in assay [5] and in assay [6] was inactive. For the same molecule, the molecule was called inactive in [16], in assay [7], in [8], in assay [9], in assay [10] and in assay [11]. For the same molecule, the molecule was classed as inactive in assay [12], in assay [13] and in [14].
Take `CCCCCOC(=O)COc1cc(N2C(=O)C3=C(CCCC3)C2=O)c(F)cc1Cl`: the outcome in [1], in assay [2], in assay [3], in [4], in assay [5] and in assay [8] was inactive. The call in assay [9], in assay [10], in assay [11], in assay [13], in assay [17] and in assay [15] was inactive. Moreover, the outcome in [14] was inactive. Further, the AC50 was 105 µM (active) in [7] and 119 µM (active) in assay [12].

The term AC50 denotes the midpoint of the concentration-response curve, whichever way the signal moves.
